Measurements as given in the supplement of paper PMC10849652.
Targets with a hit are over-represented here; the source holds about 8,800 in all. About 0.5% of all pairs of compound and target were hits. Unmarked numbers belong to inactive results.

How the values were obtained:
Assay in all cases: log2 fold change, soluble protein after heating vs DMSO (PISA); higher = thermal stabilisation; K562 lysate, 10 uM; active = over 0.2 and 3.5 SD of the protein, either way, in both replicates (recomputed)
nilotinib = compound: Cc1cn(-c2cc(NC(=O)c3ccc(C)c(Nc4nccc(-c5cccnc5)n4)c3)cc(C(F)(F)F)c2)cn1 [nilotinib]
Summary of the method: (§1)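 Log-two fold change in thermal stability relative to solvent controls is reported from duplicates. For each sample, crude K562 extract from dounce-homogenised pellets in PBS pH 7.4 with 1 mM MgCl2, at 1 mg/mL protein, was treated with 10 μM compound for 30 min. Aliquots heated for 3 min across 48°C-58°C were pooled, brought to 0.5% NP-40 at 4°C and cleared at 21,000xg for 90 min. The supernatant was quantified by TMTpro 16plex LC-MS/MS with channel sums equalised.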

[1] = compound: Cc1nc(Nc2n[nH]c3c2CN(C(=O)N[C@H](CN(C)C)c2ccccc2)C3(C)C)c2sccc2n1
Summary of the method: as §1

dasatinib = compound: Cc1nc(Nc2ncc(C(=O)Nc3c(C)cccc3Cl)s2)cc(N2CCN(CCO)CC2)n1 [dasatinib]
Summary of the method: as §1

[2] = compound: Cc1ncc(-c2ccnc(Nc3ccc(S(C)(=O)=O)cc3)n2)n1C(C)C
Summary of the method: as §1

[3] = compound: Cn1cc(-c2ccc3c(c2)CCN3C(=O)Cc2cccc(C(F)(F)F)c2)c2c(N)ncnc21
Summary of the method: as §1

quisinostat = compound: Cn1cc(CNCC2CCN(c3ncc(C(=O)NO)cn3)CC2)c2ccccc21 [quisinostat]
Summary of the method: as §1

tipifarnib = compound: Cn1cncc1[C@@](N)(c1ccc(Cl)cc1)c1ccc2c(c1)c(-c1cccc(Cl)c1)cc(=O)n2C [tipifarnib]
Summary of the method: as §1

[4] = compound: NC(=O)Nc1cc(-c2cccc(F)c2)sc1C(=O)N[C@H]1CCCNC1
Summary of the method: as §1

[5] = compound: NC(=O)c1cnc(N[C@@H]2CCCC[C@@H]2N)nc1Nc1cccc(-n2nccn2)c1
Summary of the method: as §1

[6] = compound: NC1(c2ccc(-c3nc4ccn5c(=O)[nH]nc5c4cc3-c3ccccc3)cc2)CCC1
Summary of the method: as §1

Sequence of UniProt Q9Y6B2 (Q9Y6B2 whole entry, looked up): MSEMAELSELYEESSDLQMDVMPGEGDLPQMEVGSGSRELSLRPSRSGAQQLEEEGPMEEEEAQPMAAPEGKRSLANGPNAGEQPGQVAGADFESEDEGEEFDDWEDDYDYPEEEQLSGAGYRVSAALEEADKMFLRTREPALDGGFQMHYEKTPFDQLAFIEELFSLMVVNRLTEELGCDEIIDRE
Sequence of UniProt Q9P0K8 (Q9P0K8 whole entry, looked up): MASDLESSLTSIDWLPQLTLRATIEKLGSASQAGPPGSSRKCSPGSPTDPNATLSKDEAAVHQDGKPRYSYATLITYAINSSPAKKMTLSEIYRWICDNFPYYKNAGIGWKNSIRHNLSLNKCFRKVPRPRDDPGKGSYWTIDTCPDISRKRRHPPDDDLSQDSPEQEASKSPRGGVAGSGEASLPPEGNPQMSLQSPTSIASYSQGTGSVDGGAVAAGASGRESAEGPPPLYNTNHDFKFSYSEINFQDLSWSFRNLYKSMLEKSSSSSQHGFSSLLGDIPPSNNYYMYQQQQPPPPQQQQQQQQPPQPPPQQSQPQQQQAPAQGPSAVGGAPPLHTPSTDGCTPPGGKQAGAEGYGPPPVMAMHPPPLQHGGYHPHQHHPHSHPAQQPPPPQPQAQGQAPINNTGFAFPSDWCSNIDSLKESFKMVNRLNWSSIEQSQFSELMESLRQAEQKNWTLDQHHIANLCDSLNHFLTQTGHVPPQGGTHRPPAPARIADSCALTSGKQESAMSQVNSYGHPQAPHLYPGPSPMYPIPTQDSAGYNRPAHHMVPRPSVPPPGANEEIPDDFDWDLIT
Sequence of UniProt Q14153 (Q14153 whole entry, looked up): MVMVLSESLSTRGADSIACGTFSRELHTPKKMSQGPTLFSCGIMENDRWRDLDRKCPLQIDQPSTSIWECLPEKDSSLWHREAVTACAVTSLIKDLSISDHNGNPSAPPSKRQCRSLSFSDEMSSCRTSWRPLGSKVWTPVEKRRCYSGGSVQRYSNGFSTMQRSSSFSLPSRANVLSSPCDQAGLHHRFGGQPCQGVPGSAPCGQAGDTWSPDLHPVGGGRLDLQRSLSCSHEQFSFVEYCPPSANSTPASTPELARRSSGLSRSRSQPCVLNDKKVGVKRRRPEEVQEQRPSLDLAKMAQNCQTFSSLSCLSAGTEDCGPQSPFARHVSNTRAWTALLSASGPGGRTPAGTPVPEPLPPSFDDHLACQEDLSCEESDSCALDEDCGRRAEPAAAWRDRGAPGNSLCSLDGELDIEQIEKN
Sequence of UniProt Q9H8W3 (Q9H8W3 whole entry, looked up): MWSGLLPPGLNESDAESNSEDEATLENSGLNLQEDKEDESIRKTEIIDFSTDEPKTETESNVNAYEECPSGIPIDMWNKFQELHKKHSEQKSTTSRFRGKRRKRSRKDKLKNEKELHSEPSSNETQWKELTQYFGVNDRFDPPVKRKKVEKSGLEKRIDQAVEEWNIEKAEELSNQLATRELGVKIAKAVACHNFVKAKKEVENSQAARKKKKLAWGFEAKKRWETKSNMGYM
Sequence of UniProt Q9NZJ0 (Q9NZJ0 whole entry, looked up): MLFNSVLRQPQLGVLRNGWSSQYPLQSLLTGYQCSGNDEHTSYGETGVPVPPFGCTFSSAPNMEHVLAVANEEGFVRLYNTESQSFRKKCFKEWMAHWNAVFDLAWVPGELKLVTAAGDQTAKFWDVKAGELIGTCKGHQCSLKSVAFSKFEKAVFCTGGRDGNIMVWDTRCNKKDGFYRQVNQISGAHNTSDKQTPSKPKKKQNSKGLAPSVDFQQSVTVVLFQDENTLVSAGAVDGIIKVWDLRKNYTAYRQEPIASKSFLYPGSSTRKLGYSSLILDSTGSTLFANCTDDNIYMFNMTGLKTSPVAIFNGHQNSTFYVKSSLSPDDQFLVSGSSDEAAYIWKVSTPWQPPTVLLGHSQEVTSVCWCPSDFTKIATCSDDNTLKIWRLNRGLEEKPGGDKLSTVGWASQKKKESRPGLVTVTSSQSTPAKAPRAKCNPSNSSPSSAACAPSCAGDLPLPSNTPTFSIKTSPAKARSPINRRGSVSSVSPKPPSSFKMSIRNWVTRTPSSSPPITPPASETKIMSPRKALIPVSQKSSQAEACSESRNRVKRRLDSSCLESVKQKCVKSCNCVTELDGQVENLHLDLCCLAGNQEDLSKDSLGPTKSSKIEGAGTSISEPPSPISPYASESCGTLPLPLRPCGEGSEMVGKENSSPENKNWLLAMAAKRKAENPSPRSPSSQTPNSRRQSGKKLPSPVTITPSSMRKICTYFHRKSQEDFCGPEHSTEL
Sequence of UniProt Q13409 (Q13409 whole entry, looked up): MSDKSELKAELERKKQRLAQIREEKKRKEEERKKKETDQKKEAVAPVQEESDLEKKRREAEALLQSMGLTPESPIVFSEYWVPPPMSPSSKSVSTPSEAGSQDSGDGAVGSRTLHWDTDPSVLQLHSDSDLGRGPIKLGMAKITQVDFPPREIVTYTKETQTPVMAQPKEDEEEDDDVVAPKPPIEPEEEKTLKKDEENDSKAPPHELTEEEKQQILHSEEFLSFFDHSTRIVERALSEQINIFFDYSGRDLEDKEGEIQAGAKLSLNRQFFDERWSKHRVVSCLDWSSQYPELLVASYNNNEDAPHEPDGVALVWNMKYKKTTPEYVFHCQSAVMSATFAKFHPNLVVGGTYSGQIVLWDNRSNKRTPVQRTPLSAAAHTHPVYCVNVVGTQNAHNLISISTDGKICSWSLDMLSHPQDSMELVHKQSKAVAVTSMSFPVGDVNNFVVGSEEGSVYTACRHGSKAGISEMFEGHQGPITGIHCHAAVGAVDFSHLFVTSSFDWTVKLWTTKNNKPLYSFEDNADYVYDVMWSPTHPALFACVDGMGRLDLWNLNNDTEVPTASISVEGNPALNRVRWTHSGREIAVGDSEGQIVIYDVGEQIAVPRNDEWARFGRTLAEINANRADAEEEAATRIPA
Sequence of UniProt Q6PIW4 (Q6PIW4 whole entry, looked up): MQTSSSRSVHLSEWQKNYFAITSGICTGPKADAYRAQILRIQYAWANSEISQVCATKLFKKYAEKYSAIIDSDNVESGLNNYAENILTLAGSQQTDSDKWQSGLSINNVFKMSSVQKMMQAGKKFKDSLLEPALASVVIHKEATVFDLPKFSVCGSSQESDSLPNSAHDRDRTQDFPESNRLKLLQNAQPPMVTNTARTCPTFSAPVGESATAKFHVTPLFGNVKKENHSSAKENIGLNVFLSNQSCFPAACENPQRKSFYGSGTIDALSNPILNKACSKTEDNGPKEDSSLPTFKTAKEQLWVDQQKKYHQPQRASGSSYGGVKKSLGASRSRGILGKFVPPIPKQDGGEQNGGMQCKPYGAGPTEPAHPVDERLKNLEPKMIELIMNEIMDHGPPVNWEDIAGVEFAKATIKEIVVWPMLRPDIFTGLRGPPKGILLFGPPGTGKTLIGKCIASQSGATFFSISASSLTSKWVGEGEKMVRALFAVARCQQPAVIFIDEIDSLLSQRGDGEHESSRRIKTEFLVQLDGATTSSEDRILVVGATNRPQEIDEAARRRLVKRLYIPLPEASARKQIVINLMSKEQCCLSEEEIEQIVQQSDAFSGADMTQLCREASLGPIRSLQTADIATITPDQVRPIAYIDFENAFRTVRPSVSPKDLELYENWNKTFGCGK
Sequence of UniProt Q9NZJ5 (Q9NZJ5 whole entry, looked up): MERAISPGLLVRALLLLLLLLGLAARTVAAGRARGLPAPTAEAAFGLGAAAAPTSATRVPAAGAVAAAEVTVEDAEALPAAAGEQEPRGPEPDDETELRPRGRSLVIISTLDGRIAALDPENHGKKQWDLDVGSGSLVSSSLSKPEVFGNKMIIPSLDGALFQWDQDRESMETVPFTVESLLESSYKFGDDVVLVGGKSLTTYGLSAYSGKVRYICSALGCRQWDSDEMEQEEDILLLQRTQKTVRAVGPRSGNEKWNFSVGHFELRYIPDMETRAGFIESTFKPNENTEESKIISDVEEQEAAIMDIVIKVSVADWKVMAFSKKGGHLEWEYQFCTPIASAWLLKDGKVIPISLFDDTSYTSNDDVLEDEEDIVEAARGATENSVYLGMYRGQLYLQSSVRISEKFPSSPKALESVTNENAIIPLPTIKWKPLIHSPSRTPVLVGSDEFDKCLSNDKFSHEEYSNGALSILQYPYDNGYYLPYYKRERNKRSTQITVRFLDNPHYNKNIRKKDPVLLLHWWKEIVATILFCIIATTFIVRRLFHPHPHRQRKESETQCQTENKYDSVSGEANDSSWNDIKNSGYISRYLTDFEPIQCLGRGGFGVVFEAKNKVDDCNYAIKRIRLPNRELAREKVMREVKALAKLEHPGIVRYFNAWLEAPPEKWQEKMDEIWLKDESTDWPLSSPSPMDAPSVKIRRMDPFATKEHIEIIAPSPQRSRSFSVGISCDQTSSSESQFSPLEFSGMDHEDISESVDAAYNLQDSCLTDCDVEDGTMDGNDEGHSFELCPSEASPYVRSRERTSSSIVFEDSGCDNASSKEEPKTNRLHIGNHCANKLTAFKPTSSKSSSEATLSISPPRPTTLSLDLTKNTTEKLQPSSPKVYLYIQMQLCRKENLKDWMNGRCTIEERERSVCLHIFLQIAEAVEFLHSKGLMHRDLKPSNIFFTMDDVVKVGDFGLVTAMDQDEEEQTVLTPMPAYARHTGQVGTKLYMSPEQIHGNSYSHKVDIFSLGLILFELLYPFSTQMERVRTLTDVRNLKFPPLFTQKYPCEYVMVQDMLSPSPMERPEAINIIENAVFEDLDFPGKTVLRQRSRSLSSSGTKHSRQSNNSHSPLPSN
Sequence of UniProt P58012 (P58012 whole entry, looked up): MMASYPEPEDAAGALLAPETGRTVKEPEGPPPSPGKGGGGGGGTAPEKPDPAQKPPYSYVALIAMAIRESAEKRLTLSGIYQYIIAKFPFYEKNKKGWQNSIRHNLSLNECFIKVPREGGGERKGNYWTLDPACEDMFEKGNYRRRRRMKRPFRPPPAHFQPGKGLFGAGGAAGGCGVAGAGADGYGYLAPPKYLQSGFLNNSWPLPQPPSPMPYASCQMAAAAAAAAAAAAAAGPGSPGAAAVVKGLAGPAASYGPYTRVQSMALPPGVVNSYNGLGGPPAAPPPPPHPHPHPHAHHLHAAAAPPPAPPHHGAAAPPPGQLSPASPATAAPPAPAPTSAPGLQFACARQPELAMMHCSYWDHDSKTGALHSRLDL

Target	log2 fold change (nilotinib)	log2 fold change [1]	log2 fold change (dasatinib)	log2 fold change [2]	log2 fold change [3]	log2 fold change (quisinostat)	log2 fold change (tipifarnib)	log2 fold change [4]	log2 fold change [5]	log2 fold change [6]
FIGNL1 (UniProt Q6PIW4)	-0.011	0.037	-0.101	0.054	0.068	-0.08	-0.044	0.035	-0.02	-0.035
EPHX2 (UniProt P34913)	0.097	-0.036	0.005	0.027	0.007	0.02	0.021	-0.036	-0.021	-0.015
GAPVD1 (UniProt Q14C86)									-0.023	
EPB41 isoform 4 (UniProt P11171)	0.124	0.044		-0.165		-0.077	0.036	0.053	0.089	-0.096
DST isoform 3 (UniProt Q03001)										-0.071
GAA (UniProt P10253)	0.058	0.115		0.267		0.024	-0.336	0.007	-0.014	-0.003
FAT2 (UniProt Q9NYQ8)	-0.086	0.086		0.014		-0.978 (active)	-0.028	0.36	0.025	-0.087
GC isoform 3 (UniProt P02774)			0.044		-0.114	0.175		-0.076		
ERG28 (UniProt Q9UKR5)			0.029		0.059				-0.015	
FAM204A (UniProt Q9H8W3)						-0.129		0.069		0.098
FOXL2 (UniProt P58012)			0.023		-0.013				-0.15	0.076
GART (UniProt C9JZG2)	-0.085	-0.033		0.042		-0.373	-0.101	-0.02	0.139	
FLT4 (UniProt P35916)			-0.202		0.013				0.162	0.106
DUSP22 isoform 2 (UniProt Q9NRW4)	-0.039	-0.073	-0.022	0.064	-0.001		0.038		0.036	0.109
DYRK1A isoform 2 (UniProt Q13627)						-0.095		0.139		-0.047
FTSJ1 isoform 2 (UniProt Q9UET6)									-0.019	
EPB41, A0A2R8Y783			0.028		-0.11				-0.108	
EWSR1 (UniProt H7BY36)			-0.104		-0.025	0.112		0.118		
DTL (UniProt Q9NZJ0)	0.005	-0.022	0.044	-0.052	0.066	-0.227 (active)	0.036	0.025		0.048
FAM111A (UniProt Q96PZ2)			-0.097		0.015	0.18		0.039	0.035	-0.037

Target	log2 fold change (nilotinib)	log2 fold change [1]	log2 fold change (dasatinib)	log2 fold change [2]	log2 fold change [3]	log2 fold change (quisinostat)	log2 fold change (tipifarnib)	log2 fold change [4]	log2 fold change [5]	log2 fold change [6]
GCA (UniProt P28676)	0.071	-0.11		0.096			-0.141		-0.118	-0.017
EPN2 (UniProt I3L356)	-0.248	0.062		-0.291			0.238		0.021	
DYNC1I2 isoform 2 (UniProt Q13409)			-0.058		0.046	-0.009		0.024	-0.008	-0.025
FMNL2 isoform 3 (UniProt Q96PY5)	-0.1	-0.087	0.101	-0.018	-0.028	-0.1	-0.012	-0.047	0.002	-0.021
FAM53B (UniProt Q14153)	0.015	0.013	0.036	0.004	0.14	-0.078	-0.013	0.093		0.042
FBXO45 (UniProt P0C2W1)	0.025	0.028		-0.088		-0.006	-0.011	0.008	0.147	-0.002
FAT1 (UniProt Q14517)						0.572 (active)		-0.105	-0.017	-0.071
GABPB1 isoform 3 (UniProt Q06547)			-0.086		0.034	-0.017		-0.012	-0.037	-0.016
FYN (UniProt P06241)			0.02		0.004	0.022		-0.029	-0.025	0.043
FBRSL1, A0A3B3IRR3	0.034	0.022	0.01	0.013	-0.042	0.031	-0.073	0.029		0.066
EIF2B5, A0A3B3ITK8	-0.455	0.16		-0.134			0.313		-0.054	
EID1 (UniProt Q9Y6B2)	0.067	0.085	-0.306	0.05	0.32		0.021			0.133
ESRRB isoform 1 (UniProt O95718)										0.182
FOXJ2 (UniProt Q9P0K8)	0.033	0.29	0.056	0.077	0.018		-0.293			-0.111
EIF3I (UniProt Q5TFK1)	0.108	-0.239		-0.035			-0.511		0.387	
EIF2AK3 (UniProt Q9NZJ5)	0.124	0.012	-0.385	-0.001	0.269		-0.088		0.104	-0.166
FNDC3A (UniProt Q9Y2H6)	-0.057	-0.125		-0.293		-0.247	-0.064	0.059		-0.03
GDE1 (UniProt Q9NZC3)			0.012		-0.012	0.085		0.029	-0.02	-0.022
EXO5 (UniProt Q9H790)						-0.082		-0.071		0.08
